The results in this text go back to PMC8384837, “Expanding the binding specificity for RNA recognition by a PUF domain”.

Assay in all cases: yeast three-hybrid, YBZ-1, SC-Leu-His + 0.5 mM 3-AT, 4 days
Common to all, as to conditions: tags: N-Gal4 AD-HA kept; label: inside an RPR1-promoter hybrid RNA with tandem MS2 sites; ssRNA

The target of assay [1] is PUM1 PUF domain R5-SGG (Homo sapiens, UniProt Q14671 828-1176, C1007S;R1008G;Q1011G). The method in brief:
(§1)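 Each repeat of the Pumilio-1 PUF domain was randomized at its three base-contacting residues, and these libraries were co-expressed from a centromeric plasmid with matching RNA elements in strain YBZ-1. After four days on SC-Leu (input) or SC-Leu-His + 0.5 mM 3-AT (selection), the repeat regions were PCR-amplified and Illumina-sequenced. The interaction score compares variant frequency between input and selection as a log change, computed in log2 with a pseudocount of 1 for absent variants.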

Assay [2] deals with T1, PUM1 PUF domain R6-HFL (Homo sapiens, UniProt Q14671 828-1176, N1043H;Y1044F;Q1047L).
T1 sequence: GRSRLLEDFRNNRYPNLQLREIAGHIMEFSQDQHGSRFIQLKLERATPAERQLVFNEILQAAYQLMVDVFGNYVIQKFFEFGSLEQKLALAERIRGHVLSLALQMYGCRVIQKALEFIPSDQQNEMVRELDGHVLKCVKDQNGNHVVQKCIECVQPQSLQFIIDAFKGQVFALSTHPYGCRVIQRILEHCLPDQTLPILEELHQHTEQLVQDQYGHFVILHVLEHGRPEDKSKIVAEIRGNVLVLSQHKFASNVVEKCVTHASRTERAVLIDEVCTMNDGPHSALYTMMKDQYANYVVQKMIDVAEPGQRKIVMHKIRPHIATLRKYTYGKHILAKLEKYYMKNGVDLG
The method in brief:
as §1

The target of assay [3] is PUM1 PUF domain R4-PHC (Homo sapiens, UniProt Q14671 828-1176, N971P;Q975C). The method in brief:
as §1

Assay [4] concerns the target PUM1 PUF domain R5-RQL (Homo sapiens, UniProt Q14671 828-1176, C1007R;R1008Q;Q1011L). The method in brief: as §1
The target in assay [5] is PUM1 PUF domain R3-FRM (Homo sapiens, UniProt Q14671 828-1176, C935F;Q939M). The method in brief:
as §1

Assay [6] deals with PUM1 PUF domain R3-RQW (Homo sapiens, UniProt Q14671 828-1176, C935R;R936Q;Q939W). The method in brief:
as §1

In assay [7] the target is PUM1 PUF domain R1-RCV (Homo sapiens, UniProt Q14671 828-1176, S863R;R864C;Q867V). The method in brief:
as §1

The target in assay [8] is PUM1 PUF domain R1-KLE (Homo sapiens, UniProt Q14671 828-1176, S863K;R864L;Q867E). The method in brief:
as §1

With “GGCUAGAACUAGUGGAUCCCCCGGCGCCCGGCGGCUCGAGCCCGGGUAAGUGUGAAUAGUCUGCAUGCCGCCGGGCGCCAUGCCUGCAGGUCGACUCUAGAAAACAUG”, the binding signal in assay [1] was 3.53 log2 enrichment (interaction score).

“GGCUAGAACUAGUGGAUCCCCCGGCGCCCGGCGGCUCGAGCCCGGGUAAGUGUAAAUAGUCUGCAUGCCGCCGGGCGCCAUGCCUGCAGGUCGACUCUAGAAAACAUG”: the binding signal in assay [2] is 2.57 log2 enrichment (interaction score).

For the sequence “GGCUAGAACUAGUGGAUCCCCCGGCGCCCGGCGGCUCGAGCCCGGGUAAGUGUAUAUAGUCUGCAUGCCGCCGGGCGCCAUGCCUGCAGGUCGACUCUAGAAAACAUG”, the binding signal in assay [3] is 4.13 log2 enrichment (interaction score).

For the sequence “GGCUAGAACUAGUGGAUCCCCCGGCGCCCGGCGGCUCGAGCCCGGGUAAGUGUACAUAGUCUGCAUGCCGCCGGGCGCCAUGCCUGCAGGUCGACUCUAGAAAACAUG”, the binding signal in assay [3] was 3.16 log2 enrichment (interaction score).

Consider “GGCUAGAACUAGUGGAUCCCCCGGCGCCCGGCGGCUCGAGCCCGGGUAAGUGUCAAUAGUCUGCAUGCCGCCGGGCGCCAUGCCUGCAGGUCGACUCUAGAAAACAUG”, for which, in assay [4], the binding signal was 2.74 log2 enrichment (interaction score).

Regarding “GGCUAGAACUAGUGGAUCCCCCGGCGCCCGGCGGCUCGAGCCCGGGUAAGUGUAAGUAGUCUGCAUGCCGCCGGGCGCCAUGCCUGCAGGUCGACUCUAGAAAACAUG”, in assay [5], the binding signal was 5.33 log2 enrichment (interaction score).

On to “GGCUAGAACUAGUGGAUCCCCCGGCGCCCGGCGGCUCGAGCCCGGGUAAGUGUAAUUAGUCUGCAUGCCGCCGGGCGCCAUGCCUGCAGGUCGACUCUAGAAAACAUG”, for which the figures for the binding signal in assay [5] and in assay [6] were 0.74 log2 enrichment (interaction score) and 2.52 log2 enrichment (interaction score), respectively.

With “GGCUAGAACUAGUGGAUCCCCCGGCGCCCGGCGGCUCGAGCCCGGGUAAGUGUAAAUUGUCUGCAUGCCGCCGGGCGCCAUGCCUGCAGGUCGACUCUAGAAAACAUG”, the binding signal in assay [7] is 1.82 log2 enrichment (interaction score); in assay [8], 4.05 log2 enrichment (interaction score).

As to “GGCUAGAACUAGUGGAUCCCCCGGCGCCCGGCGGCUCGAGCCCGGGUAAGUGUAAAUCGUCUGCAUGCCGCCGGGCGCCAUGCCUGCAGGUCGACUCUAGAAAACAUG”, the binding signal was 3.67 log2 enrichment (interaction score) in assay [7] and 3.36 log2 enrichment (interaction score) in assay [8].
